Reference: the supplement of paper PMC3334620
Over roughly 33,000 sequences, “E-score (-0.5 to 0.5)” has its median near -0.035; the highest 2% begin near 0.35. This is one part of a sample in which the highest values are shown more often than they occur.

What follows are sequences tested against T1, Pdr3 (UniProt P33200) (assay: PBM E-score (8-mer binding enrichment) (E-score (-0.5 to 0.5)); higher = stronger / more preferred TF binding). Details: protein concentration: 200 nM; construct: GST-full length.
T1 sequence: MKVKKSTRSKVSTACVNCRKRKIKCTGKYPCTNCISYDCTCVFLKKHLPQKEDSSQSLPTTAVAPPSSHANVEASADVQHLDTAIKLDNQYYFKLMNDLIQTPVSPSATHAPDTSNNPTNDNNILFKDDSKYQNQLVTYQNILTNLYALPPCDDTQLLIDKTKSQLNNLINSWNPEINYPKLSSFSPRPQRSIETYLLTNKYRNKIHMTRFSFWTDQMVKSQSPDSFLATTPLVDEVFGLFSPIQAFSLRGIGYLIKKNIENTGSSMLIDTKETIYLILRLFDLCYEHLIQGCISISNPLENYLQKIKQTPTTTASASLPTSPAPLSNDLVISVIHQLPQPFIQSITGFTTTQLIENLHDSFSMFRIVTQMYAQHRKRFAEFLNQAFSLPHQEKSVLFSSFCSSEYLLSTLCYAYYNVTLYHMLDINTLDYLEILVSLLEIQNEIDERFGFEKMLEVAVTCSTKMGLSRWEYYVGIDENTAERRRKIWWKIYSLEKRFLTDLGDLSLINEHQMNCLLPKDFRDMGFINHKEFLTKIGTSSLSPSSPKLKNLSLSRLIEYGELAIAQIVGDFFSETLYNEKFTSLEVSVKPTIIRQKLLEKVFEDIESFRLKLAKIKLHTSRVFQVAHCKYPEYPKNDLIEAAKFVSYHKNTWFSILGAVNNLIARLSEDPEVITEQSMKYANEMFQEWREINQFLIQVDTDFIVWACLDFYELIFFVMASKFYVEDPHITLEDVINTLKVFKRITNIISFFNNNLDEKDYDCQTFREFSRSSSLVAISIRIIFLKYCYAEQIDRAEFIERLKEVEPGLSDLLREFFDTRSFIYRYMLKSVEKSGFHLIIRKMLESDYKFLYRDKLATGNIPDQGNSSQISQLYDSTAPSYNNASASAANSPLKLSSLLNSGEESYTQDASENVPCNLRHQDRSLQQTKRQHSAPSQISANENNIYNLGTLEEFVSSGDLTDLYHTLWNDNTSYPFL
Protocol: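 Universal 'all 10-mer' protein binding microarrays (Agilent AMADID 015681) probed with GST-tagged S. cerevisiae TFs (full-length or DBD) made by in vitro transcription/translation (PURExpress), about 100-200 nM. Bound TF was detected with fluorescent anti-GST. Each ungapped 8-mer (which stands for itself and its reverse complement) is scored by the PBM enrichment score (E-score), a modified Wilcoxon-Mann-Whitney statistic from -0.5 to +0.5, computed with the Universal PBM Analysis Suite. Scale: above 0.35 generally sequence-specific binding.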

| Sequence | PBM E-score |
| --- | --- |
| CCGGTCCG | 0.414 |
| AATTCGAT | 0.0319 |
| CCCGGGCA | 0.375 |
| CCGGAAGA | 0.403 |
| ACGCGGCG | 0.209 |
| GGCGGGCA | 0.219 |
| ATGTCGTA | -0.238 |
| GCTTCCAA | -0.143 |
| CTCCCCGA | 0.053 |
| TCGTACGA | -0.293 |
| ACAGAGCC | -0.128 |
| CTGGAATA | 0.08 |
| ATGGAATC | 0.205 |
| CGCGCGCC | 0.241 |
| TACCGGGA | 0.347 |
| AGCGGTAC | -0.0325 |
| ATAGCGTC | -0.153 |
| ACCCGCCA | 0.0368 |
| GGGGGAGA | -0.00585 |
| CGGACGAC | 0.196 |
| AAACGTCA | -0.149 |
| CAACGGAA | 0.47 |
| CCGCGGCG | 0.477 |
| CAGGAAAC | -0.0475 |
| ACCGGCGG | 0.256 |

| Sequence | PBM E-score |
| --- | --- |
| AATTTGTG | 0.159 |
| AGCGGACC | 0.175 |
| TATACGGA | 0.221 |
| AGCCTTTC | -0.167 |
| ATTCCGAG | 0.449 |
| GTCCCCGA | 0.166 |
| AACAACAC | 0.0662 |
| CCACCATA | 0.0173 |
| ATTCCACA | 0.204 |
| GCCTGCCC | -0.0411 |
| CCGCGGTC | 0.432 |
| ACCCGCCG | 0.388 |
| ATCCGGAC | 0.355 |
| GGGAATTA | 0.118 |
| TATCCGCA | 0.335 |
| CCGCGCGC | 0.332 |
| CCCGGACC | 0.334 |
| CATCCGGA | 0.426 |
| ACGTGGAG | -0.132 |
| TGGGATAA | -0.102 |
| GCCCAGGC | -0.138 |
| ATACGGAC | 0.239 |
| GACACGGC | 0.171 |
| TACTCGGA | 0.336 |
| AGCCGGAT | 0.391 |

| Sequence | PBM E-score |
| --- | --- |
| CGCGGAGC | 0.445 |
| ATGAGAAG | -0.162 |
| CGGCCGAC | 0.315 |
| AGTTCCGA | 0.456 |
| GCGCCGTA | 0.251 |
| CAGCACAC | -0.275 |
| ATTACGGC | 0.0318 |
| ATCGGAAA | 0.407 |
| AAGAAATC | -0.104 |
| CCTCCGTC | 0.15 |
| AACTAGAC | -0.106 |
| CGAGGTCC | 0.299 |
| CCGGGACG | 0.365 |
| ACGGAACG | 0.48 |
| TGACGCAA | -0.165 |
| GATCGGTA | 0.146 |
| CGGATCAA | 0.356 |
| CATTCCAG | -0.131 |
| CACCCGTC | 0.215 |
| ATCGCCGC | 0.166 |
| ACAAGCCC | -0.157 |
| GGAGTCAC | -0.0786 |
| ACCGCGCA | 0.0742 |
| AGCATTTG | -0.0766 |
| CGCGGTAG | 0.282 |

| Sequence | PBM E-score |
| --- | --- |
| CAGATAGC | -0.0206 |
| CCTGGTCA | -0.169 |
| AACCCGCA | 0.18 |
| CGGCACAA | 0.121 |
| GCGGGTGA | 0.26 |
| CTCACCAG | -0.147 |
| AAAGTTAC | -0.127 |
| AGCGGAAT | 0.392 |
| CCGGGAAC | 0.362 |
| ACCAGAAA | -0.105 |
| GCAGACAA | 0.0426 |
| GGCCCCGA | 0.181 |
| GAATCTCC | 0.225 |
| GGCGGAAC | 0.467 |
| AAATCCGG | 0.39 |
| ACCGGACC | 0.297 |
| AACTCCTG | -0.193 |
| TACCGATA | 0.0617 |
| AGTTCCGG | 0.464 |
| CCACCGGA | 0.428 |
| ATATTCCG | 0.426 |
| CGGCGAAG | 0.154 |
| CTGCGTGC | -0.0812 |
| GGAGTAAC | 0.0889 |
| CACTAGCG | -0.0368 |

| Sequence | PBM E-score |
| --- | --- |
| AAGATTCG | 0.108 |
| CGATCTGA | 0.0713 |
| ACGCGGGC | 0.17 |
| AACCACCC | -0.00213 |
| GGCCGGGA | 0.39 |
| GTCCGTTA | 0.321 |
| AAAAGTTG | 0.00957 |
| TTGGGAAA | 0.0633 |
| CCTGTAGC | -0.282 |
| CTGCGGTA | -0.0102 |
| CCACCGGG | 0.257 |
| AGGAAGCC | -0.0295 |
| CAACCGCG | 0.369 |
| CCGCCACC | 0.0657 |
| AGTGTTCG | -0.0373 |
| CTTCAACC | 0.00827 |
| ACTAGAGG | -0.161 |
| ACTTCCGC | 0.385 |
| CCGGACAC | 0.366 |
| AGTTTCCA | 0.0305 |
| ACGGGTCC | 0.186 |
| AGCCGGCG | 0.372 |
| ATCTGATA | -0.18 |
| ATTTTCCC | 0.151 |
| CACCGGGG | 0.0593 |

| Sequence | PBM E-score |
| --- | --- |
| TGTGATAA | -0.121 |
| ATGCAGCA | 0.00559 |
| CTTTCCGC | 0.384 |
| TATCACGA | -0.126 |
| CGGGAACA | 0.358 |
| CCTCCAGG | -0.269 |
| CGCCCGGC | 0.293 |
| CGATTCCC | 0.181 |
| CTCCCCGC | 0.34 |
| CGTTTTAG | -0.195 |
| GGCGGTTA | 0.0539 |
| AACGGAGA | 0.243 |
| CATCGGAA | 0.422 |
| ACTTCCCA | -0.0401 |
| ATTTGACC | -0.0303 |
| CACAGAAG | -0.109 |
| ATGCGGAC | 0.134 |
| CATCCCGC | 0.315 |
| GGTCCGTA | 0.293 |
| ACCGGCTC | 0.122 |
| CCGGGAAA | 0.344 |
| ATCCCAAA | 0.0137 |
| CCTTTCCG | 0.387 |
| ATCCTGGC | -0.0357 |
| ATCTCCGA | 0.324 |

| Sequence | PBM E-score |
| --- | --- |
| CTAAGAAC | 0.165 |
| ACGGCCGA | 0.293 |
| GCGCCCAC | -0.0118 |
| CCTCAACC | -0.118 |
| CAGCCACG | 0.145 |
| CAAAGAGC | -0.0254 |
| GGGTCCGA | 0.234 |
| CTTGTCCC | 0.19 |
| AATCGGTA | -0.0123 |
| GAGACTCA | -0.204 |
| TAAGCCCA | -0.113 |
| TGCAATAA | -0.00943 |
| GCAGGATA | -0.0657 |
| ATCAACGG | 0.247 |
| ACATCGCG | 0.0219 |
| ACACGGAT | 0.302 |
| AAACGGAT | 0.377 |
| CACCCGTA | 0.151 |
| CCGATCTA | 0.0827 |
| AAGAGATA | -0.206 |
| GTGCGGGA | 0.252 |
| CTCAACTA | -0.0622 |
